Results filed as inconclusive are left out. Where a call stands in place of a potency, no number is given. Activity calls are given as the source filed them. Calls follow the shape of the dose curve; as a rule, active = well fitted activation curve with a large enough effect in the repeat runs; inconclusive = weak or mixed curves; inactive = flat fitted curve, though single readings scatter.

The nature of the assay: A CellTox Green Cytotoxicity Assay to monitor cytotoxicity in HepG2 cells - 16 hour (AID 1224876). Also: nearly all actives have a fitted effect of over 45% in size. Conditions: CellTox Green fluorescence; series mostly up to 76.8 µM. From the text: National Center for Advancing Translational Sciences [NCATS]
NIH Chemical Genomics Center [NCGC]
U.S. Environmental Protection Agency [EPA]
National Institutes of Environmental Health Sciences [NIEHS]
National Toxicology Program [NTP]
Cell-based models are critical for drug discovery. Determining the natural cytotoxic effects resulting from test compounds is an essential research activity. A CellTox Green Cytotoxicity Assay to monitor cytotoxicity in real time of continues cell culture during 40 hours of the compound treatment was used to screen Tox21 10K library compounds in HepG2 cells. CellTox Green Cytotoxicity Assay is a nonlytic, homogeneous, biofluorescent method to measure cytotoxicity in cell culture after experimental manipulation. The assay system uses a proprietary asymmetric cyanine dye that is excluded from viable cells but preferentially stains the dead cell's DNA. […] Viable cells produce no appreciable increases in fluorescence. Therefore, the fluorescence signal produced by the binding interaction with dead cell DNA is proportional to cytotoxicity.
The mixture of HepG2 cell suspension and reagents were dispensed at 600cells/6 ul/well in 1536-well tissue culture treated black solid bottom plates using a Multidrop dispenser. After the assay plates were incubated at a 37 C/5% CO2 incubator for 5 hours, 23 nL of compounds dissolved in DMSO, positive and negative controls was transferred to the assay plate by a pintool work station. The plates were incubated at 37 C for 40 hours. The fluorescence intensity were measured at 0h, 8h, 16h, 24h, 32h and 40h time points using ViewLux plate reader during compound treatment.
`O=C1[C@H](CC[C@H](O)c2ccc(F)cc2)[C@@H](c2ccc(O)cc2)N1c1ccc(F)cc1`: the Potency entry was “inactive”.
Same read-out and setting: the value for `CCCCCCOC(=O)CCC` was “inactive”; that for `CCCCCC/C=C/C=O` was “inactive”.
Still for that read-out and setting: then `NC(N)=N/N=C/c1c(Cl)cccc1Cl`, with “inactive”; and `Cc1ccc2c(ccc3ccccc32)c1`, with “inactive”; and `Cc1cccc(C(C)(C)C)c1O`, with “inactive”.
With `CCCCOC(O)CC` (stereo not given), the Potency entry was “inactive”.
On to `CC(=O)/C=C/C1C(C)=CCCC1(C)C` (stereo not given), for which the Potency result is “inactive”.
As to `CN1CCC(OC(c2ccccc2)c2ccccc2)CC1`, the Potency entry is “inactive”.
As for `Nc1ccc(C(=O)Nc2ccccc2N)cc1`, the Potency result was “inactive”.
For the compound `CC(=O)/C(C)=C/C1C(C)=CCCC1(C)C` (stereo not given), the Potency entry was “inactive”.
With `NC[C@H]1O[C@H](O[C@H]2[C@H](O)[C@@H](O[C@H]3O[C@H](CO)[C@@H](O)[C@H](N)[C@H]3O)[C@H](N)C[C@@H]2N)[C@H](O)[C@@H](O)[C@@H]1O`, the cytotoxicity increase is 10.8% [at 6.97 µM] (inactive).
On to `O=C(O)Cc1sc(-c2ccccc2)nc1-c1ccc(Cl)cc1`, for which the Potency entry is “inactive”.
Regarding `C=CCCCCCC`, the Potency result was “inactive”.
`CCCCCCCCCCCCCCCCCBr`: the cytotoxicity increase is -9.75% [at 15.8 µM] (inactive).
Take `CCCCCCCCCCCCCCC1CO1` (stereo not given): the Potency entry is “inactive”.
Consider `O=C(O)c1cccc(N(Cc2cccnc2)c2ccc(OC(F)F)c(OC(F)F)c2)c1`, for which the Potency result was “inactive”.
On the same count and under the same terms, the value for `CN(C)C/C=C(/c1ccc(Br)cc1)c1cccnc1` was “inactive”.
On the same count and under the same terms, the value for `Nc1nc(N)c2nc(CNc3ccc(C(=O)N[C@@H](CCC(=O)O)C(=O)O)cc3)cnc2n1` was “inactive”.
Consider `Cc1cc(NC(=O)C(=O)O)cc(C)c1Oc1ccc(O)c2c1CCC2`, for which the Potency result was “inactive”.
Take `O=C(C(=O)c1ccc(Br)cc1)c1ccc(Br)cc1`: the cytotoxicity increase was -6.44% [at 15.8 µM] (inactive).
Consider `O=C1c2cccc(O)c2C(=O)c2c(O)cc(CO)cc21`, for which the Potency entry is “inactive”.
`CCN(CC)C(C)CN1c2ccccc2Sc2ccccc21` (stereo not given): the Potency result was “inactive”.
For the compound `Cc1nc2ccccc2n1Cc1ccc(Cl)cc1`, the Potency result is “inactive”.
For `CCCCOCCOCCOCCOCCO`, the Potency entry is “inactive”.
For `O=C(O)COC(=O)Cc1ccccc1Nc1c(Cl)cccc1Cl`, the Potency result was “inactive”.
On to `Oc1ccc(Sc2ccc(O)cc2)cc1`, for which the Potency result was “inactive”.
Regarding `CN(C)CC/C=C1\c2ccccc2COc2ccccc21`, the Potency entry was “inactive”.
Regarding `O=C(NN1CCCC1)NS(=O)(=O)c1ccc(Cl)cc1`, the Potency entry is “inactive”.
For the compound `C[C@@H](C1=C(CCN(C)C)Cc2ccccc21)c1ccccn1`, the Potency result is “inactive”.
The same measure, in the same setting: then `Cc1cc(O)ccc1N`, with “inactive”.
As to `NCCCOCCOCCOCCCN`, the Potency result was “inactive”.
The same measure, in the same setting: the value for `OCCC1CCCCN1` (stereo not given) was “inactive”; that for `CC(C)CC=O` was “inactive”.
On the same count and under the same terms, then `Oc1ccc(Cc2ccccc2)cc1`, with “inactive”.
Still for that read-out and setting: the value for `CC1CCc2cc(F)cc3c(=O)c(C(=O)O)cn1c23` (stereo not given) was “inactive”.
With `CCC(=O)OC(C)(C)C1CC=C(C)CC1` (stereo not given), the Potency result was “inactive”.
Take `COC(Cc1ccccc1)OC`: the Potency entry is “inactive”.
Regarding `O=C(c1ccc(O)cc1)c1ccc(O)cc1`, the Potency result was “inactive”.
In the case of `N[C@H]1C(O)O[C@H](CO)[C@H](O)[C@@H]1O` (stereo not given in full), the Potency entry is “inactive”.

(Values after PubChem BioAssay (Tox21).)
